# Measurements reported in the supplement of paper PMC12350171.
# Structures can show the parent of a compound that is named as a salt.
# Test system: Haemophilus parainfluenzae
# Test: growth AUC normalised to DMSO control (fraction of control); higher = less growth inhibition, active = hit call of the paper
# Conditions: 20 µM;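 active = AUC significantly below DMSO controls by Student t-fit with adjusted P under 0.01; inactive = not significantly reduced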
# How it was run: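 For the AUC endpoint, growth curves were integrated by the trapezoidal rule up to the exponential-to-stationary transition and normalised to DMSO controls on the same plate. The curves came from OD578 readings taken hourly for 24 h, in three biological replicates. Pathogens had been passaged anaerobically twice and inoculated at an OD578 of 0.01 into pre-reduced mGAM plates carrying 20 μM compound and 1% DMSO, sealed with breathable membranes. Medium for Haemophilus parainfluenzae also contained hemin and NAD.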
row,SMILES,growth AUC normalised to DMSO control
1,COc1cc(-c2ccc(=O)[nH]n2)ccc1OC(F)F [Zardaverine],1.02 (inactive)
2,COCCc1ccc(OCC(O)CNC(C)C)cc1 (stereo not drawn) [Metoprolol-(+)-tartrate salt],0.952 (inactive)
3,CC(NCCc1ccc(O)cc1)C(O)c1ccc(O)cc1 (configuration not stated) [Ritodrine hydrochloride],1 (inactive)
4,O=c1n(CCCN2CCN(c3cccc(Cl)c3)CC2)nc2ccccn12 [Trazodone hydrochloride],0.98 (inactive)
5,CCCCC(O)c1ccccc1 (configuration not stated) [Fenipentol],0.989 (inactive)
6,C=CC1=C(C(=O)O)N2C(=O)[C@@H](NC(=O)/C(=N\OCC(=O)O)c3csc(N)n3)[C@H]2SC1 [Cefixime],0.0416 (active)
7,Nc1ccc(C(=O)NCC(=O)O)cc1 [Aminohippuric acid],1 (inactive)
8,CN(C)CCCN1c2ccccc2Sc2ccccc21 [Promazine hydrochloride],0.841 (inactive)
9,CCOC(=O)n1ccn(C)c1=S [Carbimazole],0.99 (inactive)
10,Clc1ccc(CCC(Cn2ccnc2)Sc2c(Cl)cccc2Cl)cc1 (configuration not stated) [Butoconazole nitrate],0.97 (inactive)
11,C[C@]12CC[C@@H]3c4ccc(OS(=O)(=O)O)cc4CC[C@H]3[C@@H]1CCC2=O [Estropipate piperazine salt],0.985 (inactive)
12,COC1=CC(=O)C[C@@H](C)[C@]12Oc1c(Cl)c(OC)cc(OC)c1C2=O [Griseofulvin],1.02 (inactive)
13,C=C1/C(=C\C=C2/CCC[C@]3(C)[C@@H]([C@H](C)/C=C/[C@@H](O)C4CC4)CC[C@@H]23)C[C@@H](O)C[C@@H]1O [Calcipotriene],0.836 (inactive)
14,COC(=O)CCc1ccc(OCC(O)CNC(C)C)cc1 (configuration not stated) [Esmolol hydrochloride],1.09 (inactive)
15,Nc1nc2ccc(OC(F)(F)F)cc2s1 [Riluzole hydrochloride],1.01 (inactive)
16,CC(=O)N1CCN(c2ccc(OCC3COC(Cn4ccnc4)(c4ccc(Cl)cc4Cl)O3)cc2)CC1 (configuration not stated) [Ketoconazole],1.03 (inactive)
17,C[C@H](N)[C@H](O)c1cccc(O)c1 [Metaraminol bitartrate],0.968 (inactive)
18,CN[C@@H]1[C@H](O[C@H]2[C@H](O[C@H]3[C@H](O)[C@@H](O)[C@H](N=C(N)N)[C@@H](O)[C@@H]3N=C(N)N)O[C@@H](C)[C@]2(O)C=O)O[C@@H](CO)[C@H](O)[C@H]1O [Streptomycin sulfate],0.633 (active)
19,CC(C)[C@H](N)C(=O)OCCOCn1cnc2c(=O)nc(N)[nH]c21 [Valacyclovir hydrochloride],0.99 (inactive)
20,"CC(C)NCC(O)c1ccc(O)c(O)c1 (single isomer, unassigned; (-)) [(-) Isoproterenol hydrochloride]",1.03 (inactive)
21,C[C@]12CC[C@H]3[C@@H](CCC4=CC(=O)CC[C@@]43C)[C@@H]1CC[C@@H]2C(=O)CO [Deoxycorticosterone],1.04 (inactive)
22,COc1cc(N)c(Cl)cc1C(=O)NC1CCN(CCCOc2ccc(F)cc2)CC1OC (configuration not stated) [Cisapride],1.03 (inactive)
23,C[C@H](CCC(=O)O)[C@H]1CC[C@H]2[C@@H]3[C@H](O)C[C@@H]4C[C@H](O)CC[C@]4(C)[C@H]3CC[C@]12C [Chenodiol],0.95 (inactive)
24,CO[C@@H]1[C@@H](O[C@@H]2O[C@H](C)[C@@H](O[C@H]3C[C@@](C)(O)[C@@H](OC(=O)CC(C)C)[C@H](C)O3)[C@H](N(C)C)[C@H]2O)[C@@H](CC=O)C[C@@H](C)[C@@H](O)/C=C/C=C/C[C@@H](C)OC(=O)C[C@H]1OC(C)=O [Josamycin],0.0327 (active)
25,CCOC(=O)OC(C)OC(=O)[C@@H]1N2C(=O)[C@@H](NC(=O)[C@H](N)c3ccccc3)[C@H]2SC1(C)C (some centres not stated) [Bacampicillin hydrochloride],0.0618 (active)
26,CC[C@H]1OC(=O)[C@H](C)[C@@H](O[C@H]2C[C@@](C)(OC)[C@@H](O)[C@H](C)O2)[C@H](C)[C@@H](O[C@@H]2O[C@H](C)C[C@H](N(C)C)[C@H]2O)[C@](C)(O)C[C@@H](C)CN(C)[C@H](C)[C@@H](O)[C@]1(C)O [Azithromycin],0.0436 (active)
27,CN(C/C=C/c1ccccc1)Cc1cccc2ccccc12 [Naftifine hydrochloride],0.977 (inactive)
